DT40 TDP1 no CPT = qHTS for Inhibitors of human tyrosyl-DNA phosphodiesterase 1 (TDP1): qHTS in cells in absence of CPT; Potency, µM (titrated, usually from 46.2 µM), inactives show top-dose activity change, negative = growth inhibition, most hits filed as inhibitors; DT40 Tdp1-/- hTDP1 cells, no CPT, ATP luminescence, 48 h; actives 15% (n = 420,000); further: potency means the concentration at half of the fitted maximal effect; nearly all actives have a fitted effect of over 55% in size
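DT40 Tdp1-/-;hTDP1 cells, no CPT (DMSO vehicle only), 400 cells/well; compounds pin-transferred; ≥48 hr, 37 °C; CellTiter-Glo 30 min RT dark, luminescence read.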
ALOX12 inh = inhibitors of human 12S-lipoxygenase ALOX12; P18054; purified 12hLO, xylenol orange hydroperoxide absorbance; Potency, µM (titrated, usually from 108 µM), inactives show at the top dose activity change, negative = inhibition, actives largely listed as inhibitors; actives 1.1% (n = 580,000); AID 1671190; further: potency means the concentration at half of the fitted maximal effect
Target sequence (P18054 whole entry, looked up): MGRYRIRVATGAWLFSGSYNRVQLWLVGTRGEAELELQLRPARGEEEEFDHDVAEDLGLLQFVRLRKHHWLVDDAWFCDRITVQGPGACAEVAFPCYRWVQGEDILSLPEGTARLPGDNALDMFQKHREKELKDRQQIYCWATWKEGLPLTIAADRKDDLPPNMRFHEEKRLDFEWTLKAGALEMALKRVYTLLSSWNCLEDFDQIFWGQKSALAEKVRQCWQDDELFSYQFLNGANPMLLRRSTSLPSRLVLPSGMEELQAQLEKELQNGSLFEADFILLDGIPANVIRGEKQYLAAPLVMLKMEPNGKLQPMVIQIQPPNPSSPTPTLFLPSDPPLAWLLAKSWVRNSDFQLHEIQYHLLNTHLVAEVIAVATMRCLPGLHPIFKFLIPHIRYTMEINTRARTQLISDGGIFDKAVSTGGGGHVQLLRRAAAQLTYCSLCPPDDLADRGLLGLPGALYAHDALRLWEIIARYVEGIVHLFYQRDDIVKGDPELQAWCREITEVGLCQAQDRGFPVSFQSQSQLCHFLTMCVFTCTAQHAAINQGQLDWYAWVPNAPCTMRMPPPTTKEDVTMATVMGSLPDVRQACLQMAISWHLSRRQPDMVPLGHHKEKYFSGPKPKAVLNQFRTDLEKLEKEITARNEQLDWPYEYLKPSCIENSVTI
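Hydroperoxide product was detected by ferrous iron/xylenol orange as the 573 to 405 nm absorbance ratio. Arachidonic acid at 40 uM (final) was turned over for 30 min at room temperature by 150 nM human 12hLO, pH 7.0 Hepes buffer, after 15 min compound preincubation.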
HT1080-NT tox = kills 2HG-producing HT-1080-NT fibrosarcoma cells | HT-1080-NT fibrosarcoma viability, CellTiter-Glo ATP luminescence, 48 h | Potency, µM (highest dose often 46.1 µM), without a hit: at the highest dose activity, negative = less viability, hits mostly cytotoxic | actives 1.6% (n = 360,000) | AID 686970;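 further: NT is the 2HG producing partner of a matched IDH1 knockdown line; potency means the concentration at half of the fitted maximal effect; 0% = DMSO-treated cells and -100% = media-only wells without cells; nearly all actives have a fitted effect of over 55% in size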
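Toxicity toward the 2HG-producing NT line was scored as %Activity, normalised to DMSO and no-cell wells, from CellTiter-Glo luminescence after 48 hours' treatment.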
IL-1B inflam inh = inflammasome signaling inhibition, IL-1 beta readout; THP-1 LPS/ATP IL-1B secretion, AlphaLISA, 16 h; hits give low values; actives 4.7% (n = 360,000); activity change, % at 57.5 µM; in the data active means activity change below about -50%; inconclusive means mostly about -30% to -49%
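Secreted IL-1B measured by AlphaLISA bead assay after 16 h compound exposure of THP-1 cells; compounds (final up to 57.5 uM) added 1 h before LPS (250 ng/mL) and ATP (1.25 mM) stimulation; lower signal means less secretion.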
TDP1 cell CPT = DT40-hTDP1 cell growth loss with CPT; AID 686979; chicken DT40 Tdp1-/-;hTDP1 cells + 20 nM CPT, ATP luminescence, 48 h; actives 12% (n = 420,000); Potency, µM (titrated, usually from 46.2 µM), for the others: at the highest dose activity change, negative = growth inhibition, most hits filed as inhibitors; further: potency means the concentration at half of the fitted maximal effect; nearly all actives have a fitted effect of over 55% in size
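Cell growth measured by CellTiter-Glo luminescence after a minimum 48 h, 37 C compound exposure with 20 nM CPT in Tdp1-knockout DT40 cells stably expressing hTDP1, seeded 400/well; qHTS titration format.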
HT1080 IDH1KD tx = HT-1080 IDH1 knockdown cell toxicity (counter line); HT-1080 IDH1 knockdown viability, ATP luminescence, 48 h; Potency, µM (series often up to 46.1 µM), for the others: at the top dose activity, negative = toxicity, most hits filed as cytotoxic; actives 2% (n = 360,000);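 further: potency means the concentration at half of the fitted maximal effect; 0% = DMSO wells and -100% = cell-free medium wells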
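Viability of IDH1-knockdown HT-1080 fibrosarcoma cells was assessed by CellTiter-Glo after 48 h at 37 °C with titrated compound; concentration-effect curves were classified by fit quality and response size.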
Numbers without * were called inactive; [ ] = remark or other dose. Only a selection was taken, and hits are over-represented in it overall. Unless noted, the call rests on the fitted dose curve; in most records, active means well fitted curve in the direction sought with a large enough effect; inconclusive means small, poorly fitted or top-dose-only effect, or another doubt; inactive means no such curve, though single readings can be large; an effect the other way counts as inactive or inconclusive. Unless noted, on the % scale 0 is the no-effect control and ±100 the full control effect.

How did Cc1c(O)ccc(-c2n[nH]c(C(=O)O)c2-c2nc3ccccc3s2)c1O do in these assays?
DT40 TDP1 no CPT: 4%; ALOX12 inh: 35µM*; HT1080-NT tox: 9%; IL-1B inflam inh: 25; TDP1 cell CPT: -4%; HT1080 IDH1KD tx: 4%

Results for COc1cc2c(cc1OC)CN(c1ccc([N+](=O)[O-])cc1Cl)CC2 ?
DT40 TDP1 no CPT: 12µM*; ALOX12 inh: inconclusive; HT1080-NT tox: inconclusive; IL-1B inflam inh: -88*; TDP1 cell CPT: 23µM*; HT1080 IDH1KD tx: -23%

How did C=CCOc1nc2c(c(=O)n(C)c(=O)n2C)n1Cc1ccc(Cl)cc1 do in these assays?
DT40 TDP1 no CPT: 15µM*; ALOX12 inh: inconclusive; HT1080-NT tox: 3%; IL-1B inflam inh: -12; TDP1 cell CPT: 16µM*; HT1080 IDH1KD tx: 18%

Results for CCN(CC)S(=O)(=O)c1ccc(-c2cn3ccccc3n2)cc1 ?
DT40 TDP1 no CPT: 15µM*; ALOX12 inh: 4%; HT1080-NT tox: -5%; IL-1B inflam inh: -27; TDP1 cell CPT: inconclusive; HT1080 IDH1KD tx: -3%

What do the screens show for `O=C(Nc1ccccc1Cl)c1cc2ccccc2o/c1=N\O`?
DT40 TDP1 no CPT: 10µM*; ALOX12 inh: 1%; HT1080-NT tox: -9%; IL-1B inflam inh: 4; TDP1 cell CPT: inconclusive; HT1080 IDH1KD tx: 2%

What do the screens show for `C=CCNc1nc2c(c(=O)n(C)c(=O)n2C)n1CC`?
DT40 TDP1 no CPT: 1%; ALOX12 inh: 2%; HT1080-NT tox: 3%; IL-1B inflam inh: 9; TDP1 cell CPT: 0%; HT1080 IDH1KD tx: 4%

Results for Nc1ncccc1CN1CCc2ncc(C(=O)NCCOc3ccccc3)n2CC1 ?
ALOX12 inh: 28%[176 µM]

Results for Cc1nn(Cc2ccc(Cl)cc2Cl)c(C)c1NC(=O)C1C2CCC(O2)C1C(=O)O (stereo not drawn) ?
DT40 TDP1 no CPT: 15µM*; ALOX12 inh: inconclusive; HT1080-NT tox: -3%; IL-1B inflam inh: -8; TDP1 cell CPT: inconclusive; HT1080 IDH1KD tx: -27%

Results for C[C@@H]1CN(C(=O)c2cccc(C#N)c2)CC[C@@]1(O)C1CCOCC1 ?
ALOX12 inh: -2%

Results for CCCNC(=O)c1ccccc1NC(=O)c1ccc(CSc2ccccc2)cc1 ?
DT40 TDP1 no CPT: 21µM*; ALOX12 inh: 238%; HT1080-NT tox: -25%; IL-1B inflam inh: 0; TDP1 cell CPT: inconclusive; HT1080 IDH1KD tx: -17%

Results for COc1ccc(CC(N)c2csc(Nc3nncc4ccccc34)n2)cc1 (stereo not drawn) ?
DT40 TDP1 no CPT: 18µM*; ALOX12 inh: inconclusive; HT1080-NT tox: inconclusive; IL-1B inflam inh: 0; TDP1 cell CPT: inconclusive; HT1080 IDH1KD tx: inconclusive

How did COc1ccccc1CN(Cc1cccnc1)S(=O)(=O)c1ccc(-n2cnnn2)c(OC)c1 do in these assays?
DT40 TDP1 no CPT: 21µM*; ALOX12 inh: 7%; HT1080-NT tox: 1%; IL-1B inflam inh: -12; TDP1 cell CPT: -2%; HT1080 IDH1KD tx: -1%

How did O=C(NCCc1ccccc1)c1ccc(Cn2c(SCc3cccc(F)c3)nc3cccnc32)cc1 do in these assays?
DT40 TDP1 no CPT: 15µM*; ALOX12 inh: -10%; TDP1 cell CPT: 7.3µM*

What do the screens show for `O=C1C2C3c4ccccc4C(c4ccccc43)C2C(=O)N1c1ccncc1` (stereo not drawn)?
DT40 TDP1 no CPT: 16µM*; ALOX12 inh: -1%; HT1080-NT tox: 5%; IL-1B inflam inh: 28; TDP1 cell CPT: 21µM*; HT1080 IDH1KD tx: -1%

How did COc1cccc(/C=N/NC(=S)NCCc2ccccc2)c1OC do in these assays?
DT40 TDP1 no CPT: -1%; ALOX12 inh: inconclusive; HT1080-NT tox: 11%; IL-1B inflam inh: 13; TDP1 cell CPT: inconclusive; HT1080 IDH1KD tx: 2%

Results for Cc1ccc(C(=O)OCC(=O)c2c[nH]c3ccccc23)cc1 ?
DT40 TDP1 no CPT: 0%; ALOX12 inh: -10%; HT1080-NT tox: -10%; IL-1B inflam inh: 40; TDP1 cell CPT: -2%; HT1080 IDH1KD tx: -10%

Results for COc1ccc(S(=O)(=O)N2CCOCC2)cc1NC(=O)c1cccc(Cl)c1 ?
DT40 TDP1 no CPT: -24%; ALOX12 inh: 15%; HT1080-NT tox: 0%; IL-1B inflam inh: 22; TDP1 cell CPT: -7%; HT1080 IDH1KD tx: 3%

How did O=C1CCCc2ccccc2N1Cc1cccc(Cl)c1 do in these assays?
DT40 TDP1 no CPT: 9.2µM*; ALOX12 inh: 0%; HT1080-NT tox: -14%; IL-1B inflam inh: 3; TDP1 cell CPT: inconclusive; HT1080 IDH1KD tx: -24%

What do the screens show for `CCCCS(=O)(=O)N1CCC(n2cc(CN3CCCC3)nn2)CC1`?
ALOX12 inh: 59%

What do the screens show for `CCNC(=O)CN1c2ccc(F)cc2-c2ccccc2S1(=O)=O`?
ALOX12 inh: -7%

Results for CCN(c1ccccc1)S(=O)(=O)c1ccc(C(=O)Nc2nnc(-c3ccco3)o2)cc1 ?
DT40 TDP1 no CPT: 18µM*; ALOX12 inh: -14%; HT1080-NT tox: inconclusive; IL-1B inflam inh: 14; TDP1 cell CPT: inconclusive; HT1080 IDH1KD tx: inconclusive

What do the screens show for `COc1ccc(C(=O)Nc2ccc(Nc3ccccc3)cc2)cc1[N+](=O)[O-]`?
DT40 TDP1 no CPT: 21µM*; ALOX12 inh: 0%; HT1080-NT tox: -26%; IL-1B inflam inh: -16; TDP1 cell CPT: 23µM*; HT1080 IDH1KD tx: -17%

How did COc1ccc(NC(=O)COc2ccc3cc(Br)ccc3c2)cc1S(=O)(=O)N(C)C do in these assays?
ALOX12 inh: -7%

Results for Cc1cc(C[C@@H]2COC[C@@H]2NC(=O)c2cccc(Cn3nc(C)cc3C)c2)on1 ?
ALOX12 inh: 49%

What do the screens show for `O=C(NCc1cccn1Cc1ccccc1F)Nc1ccc(F)cc1`?
ALOX12 inh: -22%
